Among the data in PubChem BioAssay are outcome, potentiation and inhibition values, retold here.

For part of these data: Entries with a potency or affinity are not part of this list. Calls of active or inactive are those of the source.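 How the source made its calls, unless noted: active means primary screen active and over 50% activation in each of two duplicate runs; inactive means the rest.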

The subject of test [1] is TRPC4 beta (transient receptor potential cation channel C4), mouse. Description: activators of mouse TRPC4 channel, confirmation, cell-based, Fluo4 calcium, HEK293 TRPC4beta/mu-opioid, duplicates, 10 µM (AID 2426;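 active means fluorescence ratio normalized to control raised more than 50% in primary screen plus both repeat runs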). Particulars: Fluo4 calcium fluorescence, at 10 µM; hits give high values.
Test [2] relates to transient receptor potential cation channel C4 beta (TRPC4), mouse. In words: activators of mouse TRPC4 channel, confirmation, cell-based, second round, Fluo4, HEK293 TRPC4beta/mu-opioid, 1 µM (AID 2461). Particulars: Fluo4 calcium fluorescence, at 1 µM; hits give high values.
In test [3] the test system is TRPC4 (transient receptor potential cation channel C4 beta), mouse. In words: positive allosteric modulators of mouse TRPC4, confirmation, cell-based, second round, Fluo-4, HEK293 TRPC4beta/mu-opioid, 1 µM (AID 2554;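 active means primary screen hit whose fluorescence ratio, in both repeats, exceeds the weak agonist control mean by 3 SD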). The conditions noted are these: DAMGO EC20, Fluo-4 calcium flux, at 1 µM; hits give high values. (In general: Calcium assays in cells follow changes in intracellular calcium, usually with a dye or a luminescent sensor.)

The test system of test [4] is TRPC4 beta (transient receptor potential cation channel C4), mouse. In words: positive allosteric modulators of mouse TRPC4, confirmation, cell-based, Fluo-4, HEK293 TRPC4beta/mu-opioid (AID 2555;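 active means primary screen hit whose calcium fluorescence ratio, in both repeats, exceeds the weak agonist control mean by 3 SD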). The conditions noted are these: DAMGO EC20, Fluo-4 calcium flux, at 10 µM; hits give high values.
Test [5] addresses Short transient receptor potential channel 4 (Mus musculus) (UniProt Q9QUQ5). Description: inhibitors of mouse TRPC4 channel, confirmation, cell-based, Fluo4, HEK293 TRPC4beta/mu-opioid (AID 2636;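 active means calcium signal cut by more than 3 SD below the full-agonist control yet still positive, in both repeats and the earlier primary screen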). The conditions noted are these: DAMGO, Fluo4 calcium flux, at 10 µM; hits give high values.
Test [6] shares this target. Description: inhibitors of mouse TRPC4 channel, confirmation, cell-based, second round, Fluo4, HEK293 TRPC4beta/mu-opioid, 1 µM (AID 2637;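 active means calcium signal ratio cut to more than 3 SD under the fully stimulated control mean yet still positive, in both repeats and the primary screen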). The conditions noted are these: Fluo4 calcium flux, DAMGO, at 1 µM; hits give high values.
Test [7] shares this target. In words: mouse TRPC4 channel activators, dose response, cell-based, HEK293 TRPC4/mu-opioid, Fluo-4 calcium (AID 434937;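 active means primary screen activator hit with a dose response curve and TRPC4 channel activation at any tested dose; inactive means no activation, no dose response, or not a primary hit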).
Test [8] has the same target. In words: TRPC4 positive allosteric modulators, dose response, cell-based, HEK293 TRPC4/mu-opioid, Fluo-4 calcium, EC20 DAMGO (AID 434941;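 active means earlier screen potentiator hit that boosts the TRPC4 ion channel at some dose, with a dose response; inactive means no potentiation, no dose response, or not a prior hit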;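 further: calcium entry triggered by an EC20 dose of DAMGO at the co-expressed mu-opioid receptor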).
The target is the same in test [9]. Description: mouse TRPC4 channel inhibitors, dose response, cell-based, HEK293 TRPC4/mu-opioid, Fluo-4 calcium (AID 434942;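 active means primary screen inhibitor hit that blocks the TRPC4 channel at some tested dose, yielding a dose curve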).
The target of test [10] is Short transient receptor potential channel 6 (Mus musculus) (UniProt Q61143). In words: inhibition of mouse TRPC6 channel, confirmation, selectivity assay for TRPC4 inhibitor project, cell-based, HEK293, membrane potential dye, duplicate (AID 434948;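 active means active in primary screen and both duplicates, each dropping signal beyond three positive-control SD with fluorescence still positive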). The conditions noted are these: HEK293 TRPC6, membrane potential dye fluorescence, at 10 µM, stimulated with maximal-effect acetylcholine; hits give high values.
Short transient receptor potential channel 6 (Mus musculus), sequence (Q61143 whole entry, looked up): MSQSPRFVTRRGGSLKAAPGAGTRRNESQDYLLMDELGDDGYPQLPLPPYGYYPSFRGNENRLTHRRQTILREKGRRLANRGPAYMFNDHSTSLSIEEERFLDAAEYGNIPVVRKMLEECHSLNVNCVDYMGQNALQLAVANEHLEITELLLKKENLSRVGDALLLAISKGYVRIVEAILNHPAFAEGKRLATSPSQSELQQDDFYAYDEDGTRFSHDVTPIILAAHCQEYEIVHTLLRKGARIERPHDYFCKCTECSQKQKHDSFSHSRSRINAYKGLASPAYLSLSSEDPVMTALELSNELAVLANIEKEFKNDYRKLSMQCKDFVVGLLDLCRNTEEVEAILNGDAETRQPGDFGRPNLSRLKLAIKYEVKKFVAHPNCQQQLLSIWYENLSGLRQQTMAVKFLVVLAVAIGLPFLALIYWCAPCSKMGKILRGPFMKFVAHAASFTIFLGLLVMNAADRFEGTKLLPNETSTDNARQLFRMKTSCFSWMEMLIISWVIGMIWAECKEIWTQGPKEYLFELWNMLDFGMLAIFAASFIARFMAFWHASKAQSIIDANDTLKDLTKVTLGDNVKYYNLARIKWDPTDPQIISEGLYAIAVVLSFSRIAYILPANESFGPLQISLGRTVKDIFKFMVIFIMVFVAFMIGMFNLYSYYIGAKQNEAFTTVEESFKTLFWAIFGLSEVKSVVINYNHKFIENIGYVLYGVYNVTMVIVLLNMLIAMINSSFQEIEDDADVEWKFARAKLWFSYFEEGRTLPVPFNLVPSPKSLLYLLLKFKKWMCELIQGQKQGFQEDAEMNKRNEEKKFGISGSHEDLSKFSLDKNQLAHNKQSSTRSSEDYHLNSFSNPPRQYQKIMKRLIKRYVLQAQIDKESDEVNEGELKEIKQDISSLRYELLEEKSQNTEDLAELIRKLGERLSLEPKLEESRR

For test [11] the target is unchanged. In words: activation of mouse TRPC6 channel, confirmation, selectivity assay for TRPC4 activator project, cell-based, HEK293, membrane potential dye, duplicate (AID 434950;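 active means membrane potential signal rise above negative control mean plus 3 SD in both duplicates, also active in the earlier TRPC4 screen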). The conditions noted are these: HEK293 TRPC6, membrane potential fluorescence, at 10 µM; hits give high values.
For test [12] the target is unchanged. In words: TRPC6 potentiation by TRPC4 potentiator hits, confirmation, selectivity assay for TRPC4 potentiator project, HEK293 cells, membrane potential dye, duplicate (AID 434952;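 active means compound raising the membrane signal above positive-control mean plus 3 SD in both repeats, and a primary screen hit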). Particulars: HEK293 TRPC6, membrane potential dye fluorescence, at 10 µM, maximal acetylcholine added after compound; hits give high values.
Test [13] has as its target Short transient receptor potential channel 4 (Mus musculus) (UniProt Q9QUQ5). Description: calcium flux activators in TRPC4/5HT1a cells, counter-screen for TRPC4 activator project, cell-based, second counter screen, HEK293 TRPC4/5HT1a, Fluo-4 (AID 434977;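 active means calcium signal rise above buffer-control mean plus 5 SD in both duplicates, and also a hit in the primary screen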). The conditions noted are these: Fluo-4 calcium flux, at 10 µM; hits give high values.
Test [14] is described as follows: calcium flux inhibitors in TRPC4/5HT1a cells, confirmation, counter-screen for TRPC4 inhibitor project, cell-based, second counter screen, HEK293 TRPC4/5HT1a, Fluo-4 (AID 434978;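 active means primary screen active whose calcium signal fell more than 3 SD beyond the full-serotonin control mean in both duplicate plates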;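 on outcome: serotonin given first at submaximal then at maximal dose after compound preincubation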). Particulars: Fluo-4 calcium flux, at 10 µM, serotonin added to trigger calcium flux; hits give high values.
Test [15] relates to TRPC4 (mouse), co-expressed with 5HT1a in HEK293. Description: calcium flux potentiators in TRPC4/5HT1a cells, confirmation, counter-screen for TRPC4 potentiator project, cell-based, second counter screen, HEK293 TRPC4/5HT1a, Fluo-4 (AID 434979;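 active means signal rise over 3 SD above mean of control wells given weak agonist, in both repeats and first screen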). The conditions noted are these: Fluo-4 calcium flux, at 10 µM, serotonin added at its EC20 dose; hits give high values.
Test [16] is described as follows: calcium flux activation in mu-opioid HEK293 cells, confirmation, counter-screen for TRPC4 activator project, cell-based, HEK293 mu-opioid receptor line (AID 449723;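 active means hit in primary screen, with calcium signal over 5 SD above buffer well mean in both duplicates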;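 further: counter screen cells carry the mu-opioid receptor alone and lack TRPC4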). The conditions noted are these: Fluo-4 calcium fluorescence, at 10 µM; hits give high values.
The nature of test [17]: calcium flux enhancement in mu-opioid HEK293 cells, confirmation, counter-screen for TRPC4 allosteric potentiator project, cell-based, HEK293 mu-opioid receptor line (AID 449724;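 active means calcium signal rise more than 3 SD above the low-dose agonist control mean, in both duplicate plates and the primary screen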;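 further: HEK293 cells carrying mu-opioid receptor only with no TRPC4 channel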). Particulars: Fluo-4 calcium flux, at 10 µM, compound added before EC20 DAMGO stimulus; hits give high values.

Short transient receptor potential channel 4 (Mus musculus), sequence (Q9QUQ5 whole entry, looked up): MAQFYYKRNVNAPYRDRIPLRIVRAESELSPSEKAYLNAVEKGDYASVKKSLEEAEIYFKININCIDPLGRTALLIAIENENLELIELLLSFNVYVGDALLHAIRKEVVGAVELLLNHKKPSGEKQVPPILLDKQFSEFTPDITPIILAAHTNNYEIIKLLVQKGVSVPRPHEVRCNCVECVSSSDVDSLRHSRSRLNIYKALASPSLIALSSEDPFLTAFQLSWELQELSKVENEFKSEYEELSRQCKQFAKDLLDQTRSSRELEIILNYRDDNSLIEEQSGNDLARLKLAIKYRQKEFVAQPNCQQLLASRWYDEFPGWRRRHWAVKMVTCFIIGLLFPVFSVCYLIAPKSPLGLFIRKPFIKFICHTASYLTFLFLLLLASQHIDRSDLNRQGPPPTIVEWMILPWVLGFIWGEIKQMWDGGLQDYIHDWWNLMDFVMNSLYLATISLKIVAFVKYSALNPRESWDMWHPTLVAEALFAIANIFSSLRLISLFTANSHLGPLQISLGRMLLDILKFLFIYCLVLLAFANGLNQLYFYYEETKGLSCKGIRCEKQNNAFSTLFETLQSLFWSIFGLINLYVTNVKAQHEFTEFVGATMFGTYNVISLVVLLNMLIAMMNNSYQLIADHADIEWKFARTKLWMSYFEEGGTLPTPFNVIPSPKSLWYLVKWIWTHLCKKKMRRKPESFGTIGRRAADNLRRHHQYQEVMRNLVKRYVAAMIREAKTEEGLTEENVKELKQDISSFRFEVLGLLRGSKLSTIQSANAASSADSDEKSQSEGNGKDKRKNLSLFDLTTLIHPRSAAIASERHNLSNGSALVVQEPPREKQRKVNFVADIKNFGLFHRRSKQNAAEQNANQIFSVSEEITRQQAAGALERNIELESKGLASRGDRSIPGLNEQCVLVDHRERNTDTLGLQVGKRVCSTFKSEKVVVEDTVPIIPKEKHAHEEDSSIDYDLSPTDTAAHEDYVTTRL

`CCOc1ccc(-n2c(C)cc(/C=C3/C(=N)N4C(=NC3=O)SN=C4S(C)(=O)=O)c2C)cc1`: the outcome in test [1], in test [2], in [3], in test [4], in test [5] and in test [6] was inactive. In addition, the result in test [7], in test [8], in test [9], in test [10], in test [11] and in test [12] was inactive. Moreover, the outcome in test [13], in test [14], in test [15], in test [16] and in [17] was inactive.

For the molecule `Cc1oc(-c2ccc(Cl)cc2)nc1CN1CCC(C(=O)N2CCc3ccccc3C2)CC1`, the result in test [1], in test [2], in test [3], in test [5], in test [6] and in [7] was inactive. Besides, the outcome in test [8], in [9], in [10], in test [11], in [12] and in test [13] was inactive. The result in test [14], in test [16] and in [17] was inactive. Further, the potentiation in test [4] is 16% (active); in test [15] it was 10.2% (active).

For `COc1ccc(CCNC(=O)Cn2cnc3c(cnn3C(C)(C)C)c2=O)cc1OC`, the outcome in [1], in test [2], in test [3], in [4], in test [5] and in test [6] was inactive. In addition, the outcome in [7], in test [8], in test [9], in [10], in [11] and in test [12] was inactive. Also, the result in test [13], in test [14], in test [16] and in [17] was inactive. Further, in test [15], the potentiation is 7.92% (active).

On to `COc1cc(S(=O)(=O)N2CCC(N3CCCCC3)CC2)ccc1-n1cnnn1`, for which the outcome in test [1], in test [2], in test [5], in [6], in test [7] and in [8] was inactive. Further, the outcome in [9], in [10], in test [11], in test [12], in test [13] and in test [14] was inactive. The result in test [16] and in [17] was inactive. Also, the potentiation in [3] is 12% (active); in [4] it was 8% (active); in test [15], 13.4% (active).

As to `CCOC(=O)c1ccc(NC(=S)N2CCSC2c2ccc(Cl)cc2)cc1` (stereo not given), the result in [1], in test [2], in [3], in test [5], in [6] and in test [7] was inactive. Further, the outcome in test [8], in test [9], in test [10], in test [11], in [12] and in test [13] was inactive. For the same molecule, the outcome in test [14], in [16] and in test [17] was inactive. Besides, the potentiation was 21% (active) in test [4] and 26.4% (active) in test [15].

As for `CSc1ccc2nnc(-c3cccc(F)c3)n2n1`, the result in test [1], in [2], in test [3], in test [5], in [6] and in test [7] was inactive. Also, the result in test [8], in [9], in [10], in test [11], in test [12] and in [13] was inactive. Moreover, the outcome in [14], in test [16] and in [17] was inactive. The potentiation in test [4] was 43% (active); in test [15], 26.8% (active).

As for `Cc1nn2c(N3CCN(C)CC3)c3c(nc2c1-c1ccccc1)CCCC3`, the result in test [1], in test [2], in test [3], in test [4], in [5] and in [6] was inactive. Moreover, the outcome in test [7], in test [8], in [9], in [10], in test [11] and in test [12] was inactive. For the same molecule, the result in test [13], in test [14], in [15], in test [16] and in test [17] was inactive.

For the molecule `CCN1CCN(c2ccc(NC(=O)CCc3c(C)nc4c(-c5ccc(F)cc5)c(C)nn4c3C)cc2)CC1`, the result in [1], in [2], in test [3], in [4], in [5] and in test [6] was inactive. Besides, the outcome in [7], in [8], in [9], in test [10], in test [11] and in test [12] was inactive. The result in test [13], in test [14], in test [15], in test [16] and in test [17] was inactive.

Usually inhibition stands for how much of the control response was suppressed. Regarding `COC(=O)c1ccccc1NC(=O)CCC(=O)N1CC(C)Oc2ccc(C)cc21` (stereo not given), the outcome in [1], in [2], in [3], in test [4], in test [6] and in [7] was inactive. For the same molecule, the outcome in test [8], in test [9], in test [10], in test [11], in test [12] and in [13] was inactive. The outcome in [15], in test [16] and in test [17] was inactive. Besides, the inhibition in test [5] was 75% (active); in [14], 44% (active).

Consider `Cc1ccc(NC(=O)Nc2cccc([N+](=O)[O-])c2)nc1`, for which the result in test [1], in [2], in test [4], in [5], in [6] and in [7] was inactive. The outcome in test [8], in test [9], in [10], in [11], in test [12] and in test [13] was inactive. Further, the outcome in test [14], in test [16] and in test [17] was inactive. Besides, the results for the potentiation in test [3] and in [15] were 12% (active) and 24.5% (active), respectively.

As to `CC(=O)n1cc([C@@H]2C=C(C(=O)NCc3ccccc3)O[C@H](OCc3ccc(CO)cc3)C2)c2ccccc21`, the outcome in [1], in test [2], in [3], in test [4], in test [5] and in test [6] was inactive. The result in test [7], in [8], in [9], in test [10], in [11] and in test [12] was inactive. For the same molecule, the result in [13], in test [14], in [16] and in test [17] was inactive. Further, in test [15], the potentiation was 14.7% (active).

Turning to `CC1(C)CC(=O)C(C=NCCN2CCN(C3CC(=O)N(c4cccc(Br)c4)C3=O)CC2)=C(O)C1` (stereo not given), the outcome in test [1], in test [2], in test [4], in test [5], in test [6] and in [7] was inactive. The outcome in test [8], in test [9], in test [10], in [11], in test [12] and in [13] was inactive. Further, the outcome in [14], in test [16] and in [17] was inactive. Also, the figures for the potentiation in test [3] and in test [15] were 12% (active) and 16.8% (active), respectively.

Consider `CCN1CCN(c2ccc(S(=O)(=O)N3CCCCC3)cc2NC(=O)c2cccc(OC(F)F)c2)CC1`, for which the result in test [1], in test [2], in [5], in test [6], in test [7] and in test [8] was inactive. In addition, the outcome in test [9], in test [10], in test [11], in [12], in test [13] and in test [14] was inactive. The outcome in test [16] and in test [17] was inactive. Further, the potentiation is 7% (active) in test [3], 18% (active) in test [4] and 15.6% (active) in test [15].

On to `CCCc1c(-c2ccc(O)cc2)nn(-c2ccc(O)cc2)c1-c1ccc(O)cc1`, for which the result in test [1], in test [2], in test [3], in [5], in [6] and in [7] was inactive. In addition, the result in test [8], in [9], in [10], in test [11], in test [12] and in test [13] was inactive. The outcome in test [14], in test [16] and in test [17] was inactive. For the same molecule, the potentiation was 20% (active) in [4] and 23.9% (active) in [15].

Consider `CN(C)S(=O)(=O)c1ccc(Cl)c(C(=O)NC2CCN(Cc3ccccc3)C2)c1` (stereo not given), for which the result in test [1], in test [2], in [3], in test [4], in [5] and in test [6] was inactive. Besides, the result in test [7], in [8], in test [9], in test [10], in [11] and in [12] was inactive. Besides, the outcome in test [13], in [14], in [16] and in [17] was inactive. Moreover, the potentiation in [15] was 15.3% (active).
